Compound activity from PubChem BioAssay.
VACV mCherry inh = vaccinia inhibition (mCherry reporter); Vaccinia virus mCherry reporter infection, fluorescence; 310,000 tested, 0.63% active; Potency, µM (series often up to 36.5 µM), most hits filed as inhibitors; calls by dose curve; tested in A549 cells; also: nearly all actives have a fitted effect of over 35% in size
LASV entry inh = Lassa virus entry inhibition; 300,000 tested, 1.2% active; Potency, µM (series often up to 37.9 µM), hits mostly inhibitors; Lassa virus pseudotype entry inhibition, cell reporter; calls by dose curve; tested in HEK293 cells; also: nearly all actives have a fitted effect of over 50% in size
FMDV inh = foot and mouth disease virus antiviral activity; 410,000 tested, 1.2% active; Potency, µM (highest dose often 57.9 µM), actives largely listed as inhibitors; AID 1159524; FMDV antiviral cell-based qHTS; calls by dose curve; tested in HEK293T cells; also: read-out not given here; nearly all actives have a fitted effect of over 45% in size
Sm TGR inh = S. mansoni TGR enzyme inhibition. Q962Y6. purified TGR, DTNB reduction, TNB absorbance 405 nm. Potency, µM (doses to about 114 µM), hits mostly inhibitors. 360,000 tested, 3% active. AID 485364; active = well fitted inhibition curve with a large enough effect; inconclusive = small, poorly fitted or top-dose-only effect; inactive = no such curve, though single readings can be large or run the other way; also: nearly all actives have a fitted effect of over 60% in size
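First, TGR (20 nM dispensed) and NADPH were mixed with compound. Second, a 15 min room-temperature incubation followed. Third, further NADPH and then DTNB were added to start the reaction. Finally, TNB absorbance was monitored kinetically.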
MARV entry inh = blocks Marburg virus binding to or entry into cells; Marburg virus pseudotyped entry inhibition, cell reporter; Potency, µM (doses to about 37.8 µM), most hits filed as inhibitors; 300,000 tested, 1.8% active; AID 540276; calls by dose curve; tested in HEK293 cells
Vaccinia Venus = vaccinia inhibition (Venus reporter). Vaccinia virus Venus reporter expression, fluorescence. Potency, µM (doses to about 36.5 µM), usual class: inhibitors. 330,000 tested, 0.46% active; calls by dose curve; tested in A549 cells; also: nearly all actives have a fitted effect of over 30% in size
Each line names hits and unclear results; the compound was inactive in the other large screens. Sampled rows, rich in hits. Any-hit rate of the full collection: about 5.4%.

CCC1CCCCN1C(=O)CSc1nc(-c2ccc(OC)cc2)cc(C(F)(F)F)n1 (stereo not drawn)	FMDV inh inconclusive
CN(C)c1ccc(-c2nc3cnccn3c2Nc2cccc(C(F)(F)F)c2)cc1	none
COc1ccc(/C=N/NC(=O)c2ccoc2C)cc1COc1c(C)cccc1C	VACV mCherry inh 13µM, LASV entry inh inconclusive, FMDV inh 10µM, MARV entry inh 5.6µM, Vaccinia Venus inconclusive
O=[N+]([O-])c1ccc(NC(=S)NCc2ccncc2)cc1	MARV entry inh inconclusive
COc1ccc(/C=C\C(=O)Nc2ccccc2C(=O)O)cc1OC	FMDV inh 20µM, MARV entry inh inconclusive (no result: VACV mCherry inh, LASV entry inh, Sm TGR inh, Vaccinia Venus)
COc1ccc(CCN2C(=S)NC3CC2(C)Oc2ccc([N+](=O)[O-])cc23)cc1OC (stereo not drawn)	LASV entry inh inconclusive, FMDV inh 25µM, MARV entry inh inconclusive (no result: VACV mCherry inh, Vaccinia Venus)
S=c1[nH]nc(-c2cccnc2)n1/N=C/C=C/c1ccco1	MARV entry inh inconclusive (no result: Sm TGR inh)
Cc1c2cnn(CC(=O)NC(C)C)c(=O)c2c(C)n1Cc1ccccc1Cl	MARV entry inh inconclusive
CCOc1ccc(N(C(C)C(=O)NCc2ccco2)S(C)(=O)=O)cc1 (stereo not drawn)	Sm TGR inh 44.7µM (no result: FMDV inh)
COc1ccccc1-c1ccnc(-n2ncc(C(=O)NCc3cccnc3)c2C)n1	Vaccinia Venus inconclusive (no result: LASV entry inh, Sm TGR inh, MARV entry inh)
Cc1cc(C)n2nc(SCC(=O)c3ccc[nH]3)nc2n1	LASV entry inh inconclusive, Sm TGR inh 31.6µM
c1ccc(Nc2nc(NCc3ccco3)nc3nccnc23)cc1	none (no result: LASV entry inh, FMDV inh, Sm TGR inh, MARV entry inh)
Cc1cccc(-n2nc3c(c2NC(=O)c2ccco2)CSC3)c1C	Sm TGR inh 45µM (no result: VACV mCherry inh, Vaccinia Venus)
CCN1CCCC1CNC(=O)c1cnn(-c2nccc(-c3cc(OC)ccc3OC)n2)c1C (stereo not drawn)	none (no result: LASV entry inh, Sm TGR inh, MARV entry inh)
COc1ccc(-c2noc(CCC(=O)NCc3ccco3)n2)cc1	Sm TGR inh 40µM (no result: VACV mCherry inh, LASV entry inh, MARV entry inh, Vaccinia Venus)
Cc1cc(N2CCN(c3nc(-c4ccc([N+](=O)[O-])cc4)cs3)CC2)c2ccccc2n1	LASV entry inh inconclusive, FMDV inh inconclusive, MARV entry inh 11.2µM
CC(C)CN1CCc2nc(N3CCN(c4ncccn4)CC3)ncc2C1	LASV entry inh inconclusive (no result: MARV entry inh)
CCOC(=O)Nc1ccc2c(c1)C(=NNC(N)=S)c1ccccc1-2	VACV mCherry inh 11.2µM, LASV entry inh inconclusive, FMDV inh inconclusive, MARV entry inh 12.6µM, Vaccinia Venus 15.8µM (no result: Sm TGR inh)
COc1ccc(S(=O)(=O)N(C)c2ccc(C(=O)NCCC(C)C)cc2)cc1	LASV entry inh 8.2µM
Cc1cc2c(cc1NS(=O)(=O)c1ccc(Br)cc1)n(C)c(=O)c(=O)n2C	none (no result: MARV entry inh)
O=C1[C@@H]2[C@@H]3C[C@@H]([C@H]4ON=C(c5ccc(OCc6ccccc6)cc5)[C@@H]34)[C@@H]2C(=O)N1c1ccc2c(c1)OCO2	MARV entry inh 4.5µM
Cc1cccc(C(=O)OCC(=O)c2ccc3c(c2)NC(=O)CO3)c1	none (no result: Sm TGR inh)
COC(=O)[C@@]1(Cc2ccc(OC)cc2)[C@H]2c3cc(C(=O)N(C)C)n(C[C@H](O)CO)c3C[C@H]2CN1C(=O)c1ccccc1	none
COC(=O)Nc1nc2ccc(SC(C)C)cc2[nH]1	VACV mCherry inh inconclusive, Vaccinia Venus inconclusive (no result: LASV entry inh, MARV entry inh)
CCC(=O)Nc1ccc(C2C(=O)c3ccccc3C2=O)cc1	LASV entry inh inconclusive, FMDV inh 20µM, MARV entry inh 10µM
Cc1ccc(S(=O)(=O)Cc2ccc(C(=O)N3CCCCCC3)o2)cc1	Sm TGR inh 15.8µM (no result: LASV entry inh, MARV entry inh)
COc1ccc2c(c1)c1c(c(=O)n(-c3ccc(C)cc3)c(=O)n1CC(=O)Nc1cc(C)ccc1C)n2C	none (no result: MARV entry inh)
COC(=O)c1ccc(NC(=O)CCc2c(C)nn(-c3ccc(N4CCCCC4)nn3)c2C)cc1	none (no result: MARV entry inh)
Cc1ccc(S(=O)(=O)N2CCc3cc(C(=O)Nc4c(F)cccc4F)ccc32)cc1	LASV entry inh inconclusive
COc1ccc(CC(=O)NCC(c2cccs2)S(=O)(=O)c2ccc(C)cc2)cc1 (stereo not drawn)	none (no result: MARV entry inh)
O=C(NCCc1ccccc1)C(=O)Nc1nccs1	MARV entry inh inconclusive
CCc1nnc2c3ccccc3nc(N3CCN(c4cc(C)ccc4C)CC3)n12	LASV entry inh inconclusive (no result: MARV entry inh)
Fc1ccc2cnc(-c3ccccc3)c(-c3cccc(C(F)(F)F)c3)c2c1	none (no result: LASV entry inh, MARV entry inh)
Cc1cc(C)c(S(=O)(=O)NCC(c2cccs2)S(=O)(=O)c2ccccc2)c(C)c1 (stereo not drawn)	LASV entry inh inconclusive, Sm TGR inh 0.316µM (no result: MARV entry inh)
C/C=C/c1ccc(OCC(=O)O)c(OC)c1	Sm TGR inh inconclusive
CC1(C)CC(=O)C(C2C3=C(CC(C)(C)CC3=O)Oc3ccccc32)=C(O)C1 (stereo not drawn)	Sm TGR inh 7.9µM (no result: VACV mCherry inh)
Cc1cc(-c2n[nH]c(=S)n2/N=C/C=C/c2ccco2)n[nH]1	Sm TGR inh 22µM
CC(C)Cn1c(=O)c(C(=O)Nc2ccccc2S(N)(=O)=O)c(O)c2ccccc21	VACV mCherry inh inconclusive, Vaccinia Venus inconclusive
COC(=O)c1ccc(-c2ccc(C(c3c(C)[nH][nH]c3=O)c3c(C)[nH][nH]c3=O)o2)cc1	Sm TGR inh 8.91µM
CC(NC(=O)c1ccc(CS(=O)(=O)c2cccc(C(F)(F)F)c2)o1)c1ccc2c(c1)OCCO2 (stereo not drawn)	MARV entry inh inconclusive
O=C(c1ccc2c(=O)n3c(nc2c1)CCCCC3)N1CCN(C(c2ccccc2)c2ccccc2)CC1	LASV entry inh 16.4µM, MARV entry inh inconclusive (no result: VACV mCherry inh, Vaccinia Venus)
CCOc1ccc(NC(=O)C/C(C)=N/NC(=O)c2cnccn2)cc1	none (no result: VACV mCherry inh, LASV entry inh, MARV entry inh, Vaccinia Venus)
CCN1C=C(Cc2ccc(OC)cc2)C2=C(C1)C(c1ccc(OC)cc1)C(C#N)=C(N)O2 (stereo not drawn)	LASV entry inh inconclusive, FMDV inh inconclusive, Sm TGR inh 35µM, MARV entry inh inconclusive (no result: VACV mCherry inh)
C#CCCCON=C1C[C@@H](O)[C@H](O)[C@H]2[C@@H]3C(=O)N(c4ccc(F)cc4F)C(=O)[C@@H]3CC[C@H]12	none (no result: VACV mCherry inh, LASV entry inh, FMDV inh, Sm TGR inh, Vaccinia Venus)
COc1cc(OC)c(C(=O)/C=C/c2ccc(OCc3ccccc3)c(OC)c2)c(OC)c1	VACV mCherry inh inconclusive, LASV entry inh inconclusive, FMDV inh inconclusive, MARV entry inh 11µM, Vaccinia Venus inconclusive
CCN1C/C(=C/c2cccc([N+](=O)[O-])c2)C(=O)/C(=C/c2cccc([N+](=O)[O-])c2)C1	LASV entry inh 2.82µM, FMDV inh 3.55µM, MARV entry inh 14.6µM
CC(C)=CCC/C(C)=C/CO/N=C1\C[C@@H](O)[C@@H](O)[C@@H]2[C@@H]3C(=O)N(Cc4ccccc4)C(=O)[C@@H]3CC[C@H]12	none (no result: VACV mCherry inh, LASV entry inh, FMDV inh, Sm TGR inh, Vaccinia Venus)
Cc1ccc(O)c(C(=O)c2cnn(-c3ccccc3)c2)c1	MARV entry inh inconclusive
Cc1ccc2oc(=O)n(Cc3ccccc3Cl)c2c1	none
O=C(C[N+]1(CC#Cc2ccccc2)CCCCC1)c1ccc(Cl)cc1	VACV mCherry inh 10µM, Vaccinia Venus inconclusive (no result: LASV entry inh, MARV entry inh)
COc1cccc(O[C@H]2C=C[C@@H](c3ccccc3)O[C@H]2CO)c1	none (no result: VACV mCherry inh, LASV entry inh, FMDV inh, Sm TGR inh, Vaccinia Venus)
CC(C)c1cc(Nc2cccc(O)c2)cc(C(C)C)c1O	Sm TGR inh 8.9µM (no result: VACV mCherry inh, LASV entry inh, FMDV inh, Vaccinia Venus)
C=C(C=O)CC1CC(O)[C@]2(C)OC3CC4OC5C[C@]6(C)O[C@]7(C)CCC8OC9C[C@]%10(C)OC%11C(C)=CC(=O)OC%11CC%10OC9C[C@@H](C)C8OC7CC6O[C@]5(C)CC5OC5C4OC3CC2O1 (stereo partly drawn)	Sm TGR inh 11µM (no result: VACV mCherry inh, LASV entry inh, FMDV inh, MARV entry inh, Vaccinia Venus)
